Screening data as filed in PubChem BioAssay.
The sample as a whole holds a higher share of hits than the screen did.
mHTT-CaM PPI inh = inhibitors of human mutant huntingtin-calmodulin interaction; P42858; AlphaScreen His-mHTT/GST-CaM binding, luminescence; inhibition, % at 15 µM; 190,000 compounds, 3.6% hits
Pf apPOL inh = Pf-apPOL DNA polymerase inhibition; Recombinant Pf-apPOL, molecular beacon fluorescence, 1.5 h; inhibition, % at 10 µM; 210,000 compounds, 0.25% hits; AID 1794808
Of the large screens only hits and unclear results are named; the others gave an inactive call. Cut-off read from the data, not from the text of the source: active = inhibition above about 50%; inactive = the rest.

Cc1cccc(CNC(=O)c2cc(NC(=O)C(C)C)cc3nc(C)ccc23)c1	none
CNc1ccc(OC)c2c1C(=O)c1ccccc1C2=O	mHTT-CaM PPI inh 82.0
Brc1ccc2[nH]c3nc4ccccc4nc3c2c1	none
COc1ccc(Cl)cc1NC(=O)c1c(NCc2ccncc2)sc2c1CCCC2	mHTT-CaM PPI inh 79
C[C@H](c1ccccc1)N1C[C@@H](COCc2ccccc2)Oc2cc(N3CC[C@@H](N(C)C)C3)ccc2S1(=O)=O	mHTT-CaM PPI inh 100.2
CCOc1ccc(/C=C2\C(=O)Nc3ccc(Br)cc32)cc1	none
N#C/C(=C\c1ccccc1/C=C(\C#N)c1ccc2c(c1)OCO2)c1ccc2c(c1)OCO2	mHTT-CaM PPI inh 72.7 (no result: Pf apPOL inh)
O=S(=O)(Oc1ccccc1N1CCOCC1)c1cccc(Cl)c1	none (no result: mHTT-CaM PPI inh)
COc1ccc(CNC(=O)CN(C)S(=O)(=O)c2ccc3[nH]c4c(c3c2)CCCC4)cc1	none
CCN(CC)c1ccc(C2N(c3cc(Cl)ccc3OC)C(=O)C3CCCN32)cc1 (centres undefined)	mHTT-CaM PPI inh 75
O=C1c2c(O)cc(O)cc2OC(c2ccc(O)c(O)c2)C1O (centres undefined)	none (no result: mHTT-CaM PPI inh)
CC(=O)C1=C(O)C(=O)N(CCO)C1c1ccc(Br)cc1 (centres undefined)	none
CCc1ccc(NC(=O)COc2cc(C)nc(N3CCC(C)CC3)n2)cc1	none
O=C(CSc1nccn1-c1cccc(Cl)c1)Nc1ccccc1F	none
Oc1ccc(N2Cc3ccccc3C2)cc1	mHTT-CaM PPI inh 100
Cc1ccc(N2C(=O)C3C(C2=O)C2C=CC3C23CC3)c(C)c1 (centres undefined)	none
O=C(Cc1cccc(F)c1)N1CCc2[nH]cnc2C1c1ccccn1 (centres undefined)	mHTT-CaM PPI inh 70
N#Cc1ccccc1Nc1sc(C(=O)c2ccccc2)c(N)c1C(N)=O	none
Cc1cc(Sc2ncnc(N)c2[N+](=O)[O-])nc(C)n1	none
CCCn1cc2c3c(cccc31)CN(C(=O)c1ccccc1F)CC2	mHTT-CaM PPI inh 51
O=C(c1ccc(Br)cc1)c1ccc(N2CCOCC2)c([N+](=O)[O-])c1	none
COc1ccc2oc(=Nc3ccc(F)cc3F)c(C(=O)NC(C)=O)cc2c1	none
O=C(Cc1ccc(F)cc1)Nc1nnc(C2CC(=O)N(c3ccc(Cl)cc3)C2)o1 (centres undefined)	mHTT-CaM PPI inh 67
OCCOCCNc1ncnc2c1c(-c1ccccc1)cn2-c1cccc(Cl)c1	mHTT-CaM PPI inh 54
Cn1cnc([N+](=O)[O-])c1Sc1ncnc2c1ncn2Cc1ccccc1	none
CN(CC(=O)Nc1cccc(Cl)c1)S(=O)(=O)c1ccc2[nH]c3c(c2c1)CCCC3	mHTT-CaM PPI inh 55
COc1cc(CCC(=O)NNC(=S)Nc2ccc(F)cc2)cc(OC)c1OC	none (no result: mHTT-CaM PPI inh)
Cc1cccc(S(=O)(=O)N2CC3CN(C(=O)c4cccc(F)c4)CC(C2)O3)c1	none
CCCC(NC(N)=O)c1ccccc1 (centres undefined)	none
CN(C)c1ccc(C=NNC2=NCCN2)cc1	none (no result: mHTT-CaM PPI inh)
O=C1c2cccnc2C(=O)N1c1ccc(-c2ccc([N+](=O)[O-])cc2)cc1	none
Cc1cc(C(F)(F)F)n2ncc(-c3ccc(Cl)cc3)c2n1	none
Cc1ccc(-c2ccc(CN3C(C(C)C)C(=O)N(Cc4cn(Cc5ccco5)nn4)CCS3(=O)=O)cc2)cc1 (centres undefined)	mHTT-CaM PPI inh 65
Cc1ccc(Cn2c(=O)cc(C(=O)N3CCC4(CC3)OCCO4)c3ccccc32)cc1	mHTT-CaM PPI inh 59
O=C(c1ccoc1)N1CCC(CCOc2cccc(F)c2)CC1	none
CN(C(=O)c1nn2c(c1Cl)NC(c1cccs1)CC2C(F)(F)F)C1CCCCC1 (centres undefined)	mHTT-CaM PPI inh 77.0
COc1ccc(S(=O)(=O)N(C(C)=O)c2ccc3oc4c(c3c2)CCCC4)cc1	none
COCCNC(=O)C1Cc2ccccc2N2CCN(c3ccccc3F)CC12 (centres undefined)	none
CC1CCN(S(=O)(=O)c2ccc(C(=O)Nc3nnc(-c4ccc(F)cc4)o3)cc2)CC1	none
CCCn1cc2c3c(cccc31)CN(C(=O)COc1ccc(F)cc1)CC2	mHTT-CaM PPI inh 55
c1ccc(-c2cccc(-c3ccccn3)n2)nc1	mHTT-CaM PPI inh 100 (no result: Pf apPOL inh)
FC(F)Oc1ccc(C2C=C(c3ccccc3)Nc3nnnn32)cc1 (centres undefined)	none
COc1ccc(C2N(c3ccc(Cl)cc3)C(=O)C3CCCN32)cc1 (centres undefined)	none
Cc1ccc(S(=O)(=O)c2ccc(Cl)cc2)cc1S(=O)(=O)Nc1ccc(C(=O)O)cc1	none
COc1ccc([N+](=O)[O-])cc1NCN1C(=O)NC(C)(C)C1=O	none
O=C(CN1CCC2(CC1)N=C(c1cccc(F)c1)C(=O)N2)Nc1ccc(Cl)cc1	none
CC(=O)N1CCc2[nH]c3ccc(C(=O)N(C)c4cccc(Cl)c4)cc3c2C1	mHTT-CaM PPI inh 50
O=C(NCc1ccc(C(F)(F)F)cc1)C1CCN(c2cnc3nccnc3c2)CC1	none
O=C(Nc1c2c(nn1-c1ccc(F)cc1)CSC2)c1ccco1	mHTT-CaM PPI inh 79
O=C(Cc1cccs1)Nc1cnc(-c2ccccc2)nc1	mHTT-CaM PPI inh 51
O=[N+]([O-])c1cc(F)c(N2CCCCCC2)cc1N1CCCC1	mHTT-CaM PPI inh 72.0
CCc1ccc(-c2csc(NC(=O)C3C4CCC(C4)C3C(=O)O)n2)cc1 (centres undefined)	none
Cc1cccc(-n2nc3c(c2NC(=O)C2CCCC2)CSC3)c1C	none
O=C(/C=C1\Sc2ccccc2N(Cc2ccc(F)cc2)C1=O)NCc1ccccc1	none
Cc1ccc2nc(Cl)cc(C)c2c1	none (no result: Pf apPOL inh)
Cc1nc2c(C(=O)NCc3ccc(F)cc3)cnn2c(C)c1Cc1ccc(F)cc1	mHTT-CaM PPI inh 51.0
O=C(Nc1ccccc1[N+](=O)[O-])c1ccc(Br)c(S(=O)(=O)Nc2ccccc2)c1	none
O=C(NCc1ccccn1)c1ccc(N2CCNC(c3ccccc3)C2)nc1 (centres undefined)	none
CCCc1cc(C(=O)N2CCCC2c2cc(C)no2)no1 (centres undefined)	none
COc1ccc(Nc2nc(N)nc(CN3CCN(c4ccccc4)CC3)n2)cc1	mHTT-CaM PPI inh 54
O=C(NC1CCCC1)C1CCN(c2ncccc2-c2nc(-c3ccccc3)no2)CC1	none
Cc1nc(-c2ccncc2)nc2c1CCC(=O)N2CCN1CCCC1	Pf apPOL inh 56
CCc1ccc(S(=O)(=O)N2CCC(c3cc4n(n3)CCCN(C)C4=O)CC2)cc1	none
CC(C)C(=O)NCc1csc(C2CCCN(C(=O)c3ccc(F)cc3)C2)n1 (centres undefined)	none
COc1cccc(C2CC(c3ccc(C)c(C)c3)Nc3ncnn32)c1OC (centres undefined)	mHTT-CaM PPI inh 52.7
O=C(NCCCc1ccccc1)c1ccc2c(c1)NC(=O)C1CCCCN21 (centres undefined)	none
COc1cccc(C2CC(c3ccc(C)c(C)c3)=NC3(CCN(C(C)=O)CC3)N2)c1O (centres undefined)	none
Clc1cccc(CN2CCc3nc(N4CCN(c5ccccc5)CC4)ncc3C2)c1	none
COc1ccc(C2CC(c3cccc(Br)c3)Nc3ncnn32)c(OC)c1 (centres undefined)	none
COc1ccccc1CN1CCc2nc(N3CCN(c4ncccn4)CC3)ncc2C1	mHTT-CaM PPI inh 100
c1ccc2[nH]c(CCn3c4c(c5ccccc53)CCCC4)nc2c1	mHTT-CaM PPI inh 66 (no result: Pf apPOL inh)
Cc1ccc(C2=NNC(C(O)C(O)C(O)C(C)O)S2)cc1 (centres undefined)	none (no result: Pf apPOL inh)
Cc1cc(O)cc2c1C(=O)C(=Cc1cccs1)O2	none
COc1ccccc1Nc1nc(-c2sc(N)nc2C)cs1	mHTT-CaM PPI inh 74.0
O=c1ccc(C(F)(F)F)c[nH]1	none (no result: mHTT-CaM PPI inh)
Cc1ccccc1NC(NC(=O)c1ccc(F)cc1)C(Cl)(Cl)Cl (centres undefined)	none
O=C(O)c1ccc(N2CCN(CCO)CC2)c([N+](=O)[O-])c1	none
Cc1c(NC(=O)c2cc([N+](=O)[O-])ccc2Cl)c(=O)n(-c2ccccc2)n1C	none
COCCN=C1Nc2ccccc2NC12CCCN(C(=O)Nc1ccc(F)cc1F)C2 (centres undefined)	mHTT-CaM PPI inh 100
C=C(C)c1cccc(C(C)(C)NC(=O)Nc2ccc(I)cc2)c1	none
